In the supplement of paper PMC3334620:
The full ranking holds about 33,000 sequences; the median of “E-score (-0.5 to 0.5)” is about -0.012, and the highest 2% start at about 0.27. This excerpt belongs to a sample that is enriched for the highest values.

Each sequence was assayed against T1, Vhr1 (UniProt P40522) (assay: PBM E-score (8-mer binding enrichment) (E-score (-0.5 to 0.5)); higher = stronger / more preferred TF binding). Settings: protein concentration: 200 nM; construct: GST-full length.
T1 sequence: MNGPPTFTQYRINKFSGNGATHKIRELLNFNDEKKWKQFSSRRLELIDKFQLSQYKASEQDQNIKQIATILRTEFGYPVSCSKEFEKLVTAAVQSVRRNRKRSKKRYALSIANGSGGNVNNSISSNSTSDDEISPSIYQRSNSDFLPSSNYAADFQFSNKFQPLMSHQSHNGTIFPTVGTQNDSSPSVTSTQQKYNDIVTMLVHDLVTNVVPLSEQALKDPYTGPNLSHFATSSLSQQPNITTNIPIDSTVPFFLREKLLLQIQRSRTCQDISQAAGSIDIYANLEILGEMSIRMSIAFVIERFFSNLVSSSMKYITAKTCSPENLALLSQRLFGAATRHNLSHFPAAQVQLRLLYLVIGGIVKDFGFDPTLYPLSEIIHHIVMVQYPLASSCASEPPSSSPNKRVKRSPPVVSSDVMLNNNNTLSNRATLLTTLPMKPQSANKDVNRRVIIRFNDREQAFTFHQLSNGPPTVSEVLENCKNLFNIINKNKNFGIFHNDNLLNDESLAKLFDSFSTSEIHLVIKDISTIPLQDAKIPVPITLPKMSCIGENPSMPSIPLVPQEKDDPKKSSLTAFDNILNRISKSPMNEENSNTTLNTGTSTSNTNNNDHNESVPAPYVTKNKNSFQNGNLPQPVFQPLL
Method: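 Universal 'all 10-mer' protein binding microarrays (Agilent AMADID 015681) probed with GST-tagged S. cerevisiae TFs (full-length or DBD) made by in vitro transcription/translation (PURExpress), about 100-200 nM. Bound TF was detected with fluorescent anti-GST. Each ungapped 8-mer (which stands for itself and its reverse complement) is scored by the PBM enrichment score (E-score), a modified Wilcoxon-Mann-Whitney statistic from -0.5 to +0.5, computed with the Universal PBM Analysis Suite. Scale: above 0.35 generally sequence-specific binding.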

Sequence | PBM E-score
AAGTCACA | 0.246
GATAGTAA | 0.0876
AGTCATGG | 0.458
GTCAGGTA | 0.126
CTCGATTA | 0.216
CCACACTC | -0.0226
ACCCTAAT | -0.0655
ACAGTGGG | -0.133
ATGTAGCG | -0.0682
TATAAGCA | 0.00418
AAGACTAA | 0.116
AAGCGATT | -0.0711
GTCACAAA | -0.0213
TCCTGACA | 0.107
GTGTGAGA | 0.0943
GACCCGCC | 0.322
CCACGAAC | 0.101
AATGATTC | 0.406
ACCCTCCT | -0.116
GCGACCCC | 0.0605
ACACTGCC | 0.281
CAGGGTCA | 0.00801

Sequence | PBM E-score
AGGCTGAG | -0.0574
GACGCAAC | -0.169
AACAGGAT | -0.0425
ATGAGTAG | 0.189
GGCGCTAC | -0.192
CCGCCCCC | -0.17
GCAAGTCA | 0.279
GGCCCAGA | -0.26
CGTGAGTC | 0.428
AGTAATCC | 0.0334
ATCCACCA | 0.113
ACATAGAT | -0.0848
ACTGATTC | 0.283
ATTTTGCC | -0.15
CTGGTTCA | -0.0177
ACTCATCA | 0.32
ACGAATCT | -0.0246
CCCCGCCA | 0.398
CCAGACGC | -0.029
CCATTAGC | -0.0966
ACTGAGTC | 0.454
AGTCACAT | 0.402

Sequence | PBM E-score
GCACCTCC | -0.136
ATTAATCA | 0.217
ACCATAGG | 0.0531
CATGAATC | 0.31
TCAGTTAA | -0.108
CCTTGAGA | -0.0758
CCCTCTAC | -0.113
GATATATC | 0.0354
AAGGCCCT | -0.164
ACACATAC | 0.29
CATGGTTA | 0.215
GCACCCCA | 0.151
CGAGCTCC | -0.102
TACTCCGA | 0.174
ACGGAGTC | 0.408
CCCCTACG | -0.139
ATGATACA | 0.289
ATGTGGTG | 0.227
CAGTACCC | 0.103
CCGGCCGA | 0.031
ATAGTCTG | -0.0734
GACAGACC | -0.067

Sequence | PBM E-score
AGTTTATG | -0.0791
ATTCATCC | 0.0498
GGTCACGA | 0.09
AGATGACA | 0.0194
GTTCTAAA | -0.164
CTACTATC | 0.277
TGACTCCA | 0.48
CAATCACC | 0.238
AAAATCTT | -0.316
GGGCTTAC | -0.00595
ATTTGGTG | -0.068
GGACTCAA | 0.143
ATGAACCA | 0.294
ACATCTAC | 0.155
CATCATCG | 0.16
CATCATAC | 0.216
GCTAGTCA | 0.284
AAGTCAAC | -0.00442
CCGCCCGG | 0.0777
AGACTCCT | 0.186
